“And” between values parts separate entries of the source, which are not always exact repeats. Identical values can stand only once. The whole screen tested about 260,000 compounds, of which about 2,200 (0.85%) were called active.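 How the source made its calls: active means compounds whose cAMP rise, as percent of the full-agonist control response, exceeds 60; inactive means the rest.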 Many of the other results were omitted from the sample, so actives are more common in it than they were. Some structures have more than one record in an assay (separate samples or runs), and their calls can disagree.
The molecules below were run against Prostaglandin E2 receptor EP2 subtype (Homo sapiens) (UniProt P43116) (assay: EP2 receptor modulators, cAMP readout, primary screen, cell-based, HTRF cAMP, PGE2 stimulation (AID 940;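 further: rat C6 glioma line stably carrying human EP2 under a CMV promoter; the protocol text gives 20 µM as final concentration; 100% = response of wells given 1 µM PGE2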)). Conditions: EP2-expressing cells, cAMP HTRF FRET, PGE2 co-stimulation; at 25 µM; stronger effect = higher value.
Chain of Prostaglandin E2 receptor EP2 subtype (Homo sapiens) (P43116 whole entry, looked up): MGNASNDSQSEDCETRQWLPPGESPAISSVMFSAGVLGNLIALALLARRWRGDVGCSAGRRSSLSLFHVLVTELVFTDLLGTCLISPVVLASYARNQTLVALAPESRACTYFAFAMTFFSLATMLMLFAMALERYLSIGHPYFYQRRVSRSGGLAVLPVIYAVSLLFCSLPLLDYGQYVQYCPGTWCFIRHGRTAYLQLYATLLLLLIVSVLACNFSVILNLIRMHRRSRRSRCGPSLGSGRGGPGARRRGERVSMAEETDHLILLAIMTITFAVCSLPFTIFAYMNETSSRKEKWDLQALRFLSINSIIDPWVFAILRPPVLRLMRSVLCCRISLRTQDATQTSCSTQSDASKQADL
In the case of `CC1(C)C2CCC1(C)C(OC(=O)CCn1ccnc1)C2` (stereo not given), the induction is reported as -7.75% (inactive). In the case of `O=C(CSc1nc(-c2ccco2)cc(C(F)(F)F)n1)Nc1ccc(Cl)cc1Cl`, the induction is reported as -110% (inactive). `Cc1oc2c(c1CC(=O)NCc1noc(-c3ccccc3)n1)C(=O)CC(C)(C)C2` was tested, and the induction was -16.5% (inactive). For `OC[C@H]1O[C@@H](n2cnc3c(N[C@H]4CC5CCC4C5)ncnc32)[C@H](O)[C@@H]1O` (stereo not given in full), the induction was 0.16% (inactive). With `COc1cccc(C2(NC(=O)c3cccc(N4CCCCS4(=O)=O)c3)CCCC2)c1` the induction was -5.04% (inactive). For `Cc1ccc2cc(C#N)c(SCC(=O)Nc3cccc(C)c3C)nc2c1`, the induction was -15.3% (inactive). For `FC(F)(F)c1cccc(-c2cc3ccccc3nc2N2CCCC2)c1`, the induction was 65.5% (active). `CC1Cc2ccccc2N1C(=O)c1cc2sccc2n1Cc1ccccc1` (stereo not given) was tested, and the induction was 54.1% (inactive). In the case of `O=Cc1ccc(Oc2cccc(C(F)(F)F)c2)nc1`, the induction is reported as 16.6% (inactive). For `Cn1c(=O)c2c(nc(SCC(=O)Nc3ccccc3N3CCCCC3)n2C)n(C)c1=O`, the induction was 67.3% (active) and 23.3% (inactive). For `COc1cc(-c2nnc(SCC(=O)N3CCC(C)CC3)o2)cc(OC)c1OC`, the induction was -36.6% (inactive). In the case of `COC(=O)[C@H]1CCc2ccccc2N1C(=O)c1ccccc1F`, the induction is reported as 8.05% (inactive). For `COc1cccc(NC(=O)C(C)Oc2ccccc2)c1` (stereo not given), the induction was 9.01% (inactive). In the case of `Cc1ccc(-n2c(SCC(=O)Nc3ccc4c(c3)OCO4)nnc2-c2ccoc2C)cc1`, the induction is reported as 64.9% (active). `CCCn1c(=O)[nH]c2c(C(N)=O)nc(-c3ccccc3F)nc21` was tested, and the induction was -12.9% (inactive). `COc1ccc(-c2nnn(CC(=O)Nc3ccc(F)cc3F)n2)cc1OC` was tested, and the induction was -72% (inactive). `CCN(CC)C(=O)CSc1nc2ccccc2c(=O)n1-c1ccccc1` was tested, and the induction was -15.6% (inactive). With `C=CCn1c(SCC(=O)Nc2ccccc2F)nc2sc(C)c(C)c2c1=O` the induction was -87.9% (inactive). With `CCSc1nnc(-c2cc3c(s2)-c2ccccc2CC3)o1` the induction was 63.3% (active). `CN1c2ncccc2C(=O)NC12CCN(C(=O)Cn1ncc3ccccc3c1=O)CC2` was tested, and the induction was -10.6% (inactive). With `CCOc1ccc(/C=N/NC(=O)CSc2ccccn2)cc1O` the induction was 65.8% (active). For `COc1cccc(-c2ccc(NS(=O)(=O)c3ccc4c(c3)CCC(=O)N4)cc2)c1`, the induction was -97.5% (inactive). In the case of `CC(=O)C1CC(CC(=O)N[C@H](Cn2nnc3ccccc32)C(C)C)C1(C)C` (stereo not given in full), the induction is reported as -25.1% (inactive). `CCN1c2ncccc2C(=O)NC12CCN(C(=O)c1cccc3c1C(=O)N(C)C3)CC2` was tested, and the induction was -5.04% (inactive). For `CCn1c(SCC(=O)Nc2cc(Cl)ccc2Cl)nc2sc(C)c(C)c2c1=O`, the induction was 8.59% (inactive).

— PubChem BioAssay AID940 (Emory University Molecular Libraries Screening Center, 2007)
